AHR activator = activates the human aryl hydrocarbon receptor | 320,000 tested, 2.5% active | P35869 | activation, % at 5 µM | AHR-responsive luciferase reporter cells, luminescence; in the data active means activation above about 47%;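 further: 0% = vehicle wells and 100% = reference agonist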
SENP8 block-1 = inhibitors of human SENP8 protease; inhibition, % at 20 µM; recombinant SENP8, Nedd8 substrate fluorescence; AID 602440; Q96LD8; 360,000 tested, 0.64% active; in the data active means inhibition mostly above about 40%, no sharp cut-off; inactive means mostly below about 27%
SENP7 inh = SENP7 protease inhibition; recombinant SENP7, Z-RLRGG-aminoluciferin luminescence, 40 min; Q9BQF6; inhibition, % at 5 µM; 330,000 tested, 1.5% active;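 active means inhibition above about 50% at the single test dose, limit read from the data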;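 further: plate controls were DMSO with enzyme for no effect and no enzyme buffer wells for full effect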
Target sequence (Q9BQF6 706-1050 limits assumed): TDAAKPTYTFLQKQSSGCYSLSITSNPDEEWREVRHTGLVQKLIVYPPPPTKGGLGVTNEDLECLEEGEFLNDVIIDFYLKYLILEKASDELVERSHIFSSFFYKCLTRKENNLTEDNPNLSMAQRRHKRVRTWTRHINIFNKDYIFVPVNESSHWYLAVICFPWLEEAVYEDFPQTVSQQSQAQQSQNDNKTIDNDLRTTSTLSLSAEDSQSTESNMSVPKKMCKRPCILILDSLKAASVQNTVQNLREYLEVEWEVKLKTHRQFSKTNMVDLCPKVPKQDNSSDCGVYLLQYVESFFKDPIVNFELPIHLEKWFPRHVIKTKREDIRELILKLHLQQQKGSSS
SENP6 inh = inhibitors of human SENP6 protease | inhibition, % at 10 µM | Q9GZR1 | 330,000 tested, 1.8% active | Recombinant SENP6 catalytic domain, aminoluciferin luminescence | AID 2599;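 active means inhibition above about 50% at the single tested dose, limit read from the data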;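 further: plate controls were DMSO wells with enzyme for no effect and DMSO wells lacking enzyme for full effect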
SENP8 block-2 = SENP8 protease inhibition; 330,000 tested, 1.2% active; Q96LD8; AID 2540; purified SENP8, Z-RLRGG-aminoluciferin cleavage, luminescence; inhibition, % at 10 µM; in the data active means inhibition above about 50%
EBI2 antag = antagonists of human EBI2 receptor; AID 651636; P32249; inhibition, % at 5 µM; 360,000 tested, 0.81% active; EBI2 beta-arrestin recruitment, luminescence, 7a,25-OHC stimulated; in the data active means inhibition above about 38%;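 further: enzyme fragment complementation signal reports receptor beta-arrestin coupling in cells; 0% = agonist plus DMSO wells and 100% = wells without agonist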
SENP8 confirm = human SENP8 inhibition, confirmed | Recombinant SENP8, Z-RLRGG-aminoluciferin luminescence, 60 min | 6,200 tested, 40% active | shares compounds with SENP7 inh | AID 488912 | inhibition, % at 12.5 µM;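 active means mean inhibition across replicates above about 50%, limit read from the data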
SENP6 conf = confirmation of human SENP6 protease inhibitors | 6,200 tested, 58% active | inhibition, % at 12.5 µM | shares compounds with SENP7 inh | AID 488915 | recombinant SENP6, Z-RLRGG-aminoluciferin luminescence
SENP7 conf = human SENP7 inhibition, confirmed | shares compounds with SENP7 inh | recombinant SENP7, Z-RLRGG-aminoluciferin luminescence, 40 min | inhibition, % at 12.5 µM | 6,200 tested, 69% active | AID 488917
Casp3 select = inhibits human caspase-3 in SENP selectivity test; shares compounds with SENP7 inh; purified caspase-3, Z-DEVD-aminoluciferin luminescence, 60 min; inhibition, % at 12.5 µM; 6,200 tested, 60% active;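 active means mean inhibition above about 50%, limit read from the data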;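 further: plate controls were enzyme with DMSO for no effect and wells without caspase-3 for full effect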
Target sequence (P42574 28-227 limits assumed): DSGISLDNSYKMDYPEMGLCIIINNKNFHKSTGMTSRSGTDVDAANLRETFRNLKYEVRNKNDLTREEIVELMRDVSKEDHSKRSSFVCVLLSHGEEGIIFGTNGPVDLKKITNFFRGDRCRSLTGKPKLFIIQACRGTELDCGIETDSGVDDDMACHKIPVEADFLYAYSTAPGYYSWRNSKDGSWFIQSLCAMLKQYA
SENP luc ctr = interferes with luciferase luminescence in SENP counter-screen; shares compounds with SENP7 inh; Pre-incubated SENP8/Z-RLRGG-aminoluciferin, luciferase luminescence interference; inhibition, % at 12.5 µM; 6,200 tested, 39% active; AID 488919;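 active means mean inhibition above about 50% when retested at one dose, limit read from the data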;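 further: plate controls were DMSO wells with completed reaction for no effect and substrate without enzyme for full effect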
An asterisk follows results filed as active. Only some compounds are listed: those with a hit (about 5% of all), similar ones and a draw of the others.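 How the source made its calls, unless noted: active means mean inhibition above about 50% in the one-dose retest (limit read from the data); inactive means the rest.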

Screening CCC(C)c1ccccc1NC(=O)c1[nH]c(C)c(C(C)=O)c1C (configuration not stated) returned AHR activator 29.4, SENP8 block-1 -23.5, SENP7 inh -6.0, SENP6 inh -26.3, SENP8 block-2 -10.6 and EBI2 antag -3.6.
`CNC(=S)Nc1ccc(-c2nc3ccc(C)cc3s2)cc1` gave AHR activator -5.3, SENP8 block-1 -392.1, SENP7 inh 49.6, SENP6 inh 74.3*, SENP8 block-2 63.8*, EBI2 antag 20.7, SENP8 confirm 41.3, SENP6 conf 64.2*, SENP7 conf 86.4*, Casp3 select 39.6 and SENP luc ctr 43.0.
CC(=O)NS(=O)(=O)c1ccc(NC(=O)c2ccccn2)cc1 was read as AHR activator 1.5, SENP8 block-1 12.1, SENP7 inh 2.4, SENP6 inh -14.5, SENP8 block-2 1.7 and EBI2 antag -3.7.
`O=C(Cc1cccs1)Nc1nc2c(s1)CCCC2` gave AHR activator 5.3, SENP8 block-1 -0.5, SENP7 inh -2.5, SENP6 inh 25.8, SENP8 block-2 -15.0 and EBI2 antag -1.9.
For O=C(Nc1ccc2c(c1)CCC2)c1cccs1 the results were AHR activator 1.3, SENP8 block-1 13.9, SENP7 inh 77.9*, SENP6 inh 36.0, SENP8 block-2 62.0*, EBI2 antag -0.6, SENP8 confirm 82.7*, SENP6 conf 87.2*, SENP7 conf 95.7*, Casp3 select 82.8* and SENP luc ctr 83.1*.
For O=C(O)/C=C/c1cccc(NC(=O)c2ccc(Cl)cc2)c1 the results were AHR activator 1.4, SENP8 block-1 15.3, SENP7 inh 59.4*, SENP6 inh 74.3*, SENP8 block-2 61.4*, EBI2 antag -17.8, SENP8 confirm 66.3*, SENP6 conf 63.0*, SENP7 conf 88.5*, Casp3 select 84.1* and SENP luc ctr 71.0*.
O=C(/C=C/Nc1ccc(Br)cc1F)c1ccccc1 was read as AHR activator 44.9, SENP8 block-1 -26.9, SENP7 inh 99.6*, SENP6 inh 93.9*, SENP8 block-2 93.6*, EBI2 antag -0.5, SENP8 confirm -26.9, SENP6 conf 15.2, SENP7 conf 36.1, Casp3 select 65.1* and SENP luc ctr 9.0.
Screening Cc1ccc(N=Nc2c(=O)[nH]n3c(=O)cc(C)[nH]c23)cc1 returned AHR activator 2.8, SENP8 block-1 37.0, SENP7 inh 43.5, SENP6 inh 75.9*, SENP8 block-2 53.5*, EBI2 antag -0.4, SENP8 confirm -15.8, SENP6 conf 17.5, SENP7 conf 59.7*, Casp3 select 61.4* and SENP luc ctr 44.8.
Screening O=C(COc1ccccc1)Nc1nnc(COc2ccccc2)s1 returned SENP8 block-1 -4.0, SENP7 inh -0.5, SENP6 inh -11.6, SENP8 block-2 0.2 and EBI2 antag 2.6.
`CC(=O)O[C@H]1CC(=O)OC(C)(C)C2CC(=O)[C@]3(C)C(CC[C@@](C)([C@@H](O[C@@H]4O[C@H](CO)[C@@H](O)[C@H](O)[C@H]4O)c4ccoc4)[C@@]34O[C@@H]4C(=O)O)[C@]21C` (some centres not stated) gave AHR activator -0.1, SENP8 block-1 39.2, SENP7 inh -3.8, SENP6 inh -6.5, SENP8 block-2 0.6 and EBI2 antag 2.9.
COc1ccc(-c2cn(Cc3ccc(C(=O)c4ccccc4)cc3)nn2)cc1 was read as AHR activator 5.1, SENP7 inh 63.9*, SENP6 inh 79.5*, SENP8 block-2 77.0*, SENP8 confirm 13.5, SENP6 conf 62.6*, SENP7 conf 16.6, Casp3 select 64.2* and SENP luc ctr -4.2.
For COc1nc(NCCN2CCOCC2)nc(Nc2ccccc2)n1 the results were AHR activator 18.6, SENP8 block-1 18.5, SENP7 inh 2.4, SENP6 inh -14.6, SENP8 block-2 -7.4 and EBI2 antag 0.7.
`S=C(Nc1ccccc1)N1CCc2ccccc21` gave AHR activator 10.6, SENP8 block-1 19.6, SENP7 inh 9.7, SENP6 inh -10.6, SENP8 block-2 -15.2 and EBI2 antag 5.1.
For COc1ccc(C(=O)Nc2ccccc2C(=O)O)cc1Cl the results were AHR activator 7.0, SENP8 block-1 13.8, SENP7 inh 91.6*, SENP6 inh 96.9*, SENP8 block-2 94.3*, EBI2 antag -1.2, SENP8 confirm 96.4*, SENP6 conf 96.9*, SENP7 conf 100.6*, Casp3 select 95.4* and SENP luc ctr 95.6*.
For Cc1cccc(Nc2nc(NCC3CCCO3)nc(N)c2[N+](=O)[O-])c1 (configuration not stated) the results were AHR activator 8.5, SENP8 block-1 38.1, SENP7 inh 5.3, SENP6 inh -8.7, SENP8 block-2 -15.5 and EBI2 antag 3.7.
Cc1ccc(Cl)cc1-n1c(SCC(=O)NCCC2=CCCCC2)nc2n[nH]c(C)c2c1=N was read as AHR activator 19.2, SENP8 block-1 2.9, SENP7 inh -4.6, SENP6 inh -10.8, SENP8 block-2 -1.9 and EBI2 antag 15.9.
For COC(=O)c1c[nH]n2c(=O)c(Cl)c(C)nc12 the results were AHR activator 3.9, SENP8 block-1 -12.8, SENP7 inh 53.6*, SENP6 inh 64.0*, SENP8 block-2 34.5, EBI2 antag -8.7, SENP8 confirm 65.5*, SENP6 conf 57.1*, SENP7 conf 85.5*, Casp3 select 88.0* and SENP luc ctr 66.1*.
Screening O=c1c2ccccc2nnn1CSc1ccccc1F returned AHR activator 44.5, SENP8 block-1 12.5, SENP7 inh 67.6*, SENP6 inh 49.2, SENP8 block-2 61.3*, EBI2 antag 0.3, SENP8 confirm 77.6*, SENP6 conf 77.2*, SENP7 conf 93.6*, Casp3 select 83.5* and SENP luc ctr 79.2*.
For COc1ccc(C(=O)COC(=O)c2n[nH]c3ccccc23)c(OC)c1 the results were SENP8 block-1 -4.4, SENP7 inh 20.6, SENP6 inh 51.4*, SENP8 block-2 24.6, EBI2 antag -14.4, SENP8 confirm 43.3, SENP6 conf 36.6, SENP7 conf 69.1*, Casp3 select 31.9 and SENP luc ctr 34.7.

Screening data: PubChem BioAssay, several laboratories
